In PubChem BioAssay AID588342 (National Center for Advancing Translational Sciences (NCATS), 2011):
In all, about 360,000 compounds went through this assay and about 25,000 (6.9%) were called active. Roughly 9% stayed inconclusive and do not appear here. The sample as a whole holds a higher share of actives than the screen did. Values without a mark were called inactive. Calls follow the shape of the dose curve; as a rule, active = well fitted inhibition curve with a large enough effect; inconclusive = small, poorly fitted or top-dose-only effect; inactive = flat fitted curve, though single readings scatter.

Target: Luciferin 4-monooxygenase (Photinus pyralis) (UniProt P08659)
Assay: qHTS profiling assay for firefly luciferase inhibitor/activator using purifed enzyme and Km concentrations of substrates (counterscreen for miR-21 project); also: nearly all actives have a fitted effect of over 55% in size;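 as to activity change, negative = inhibition: plate controls were vehicle for no effect and reference inhibitor for full effect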
Details: purified FLuc, luminescence inhibition; series mostly up to 57.5 µM; activity change, negative = inhibition: at the top concentration
How it was run: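 Biochemical qHTS of compounds, final roughly 60 µM downward over six points, against 10 nM purified firefly luciferase using Km concentrations of substrates (10 uM D-luciferin, 10 uM ATP) in Tris acetate pH 7.5 buffer; luminescence output.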
Potency is read from the fitted curve at half-maximal effect.

Chain of Luciferin 4-monooxygenase (Photinus pyralis) (P08659 whole entry, looked up): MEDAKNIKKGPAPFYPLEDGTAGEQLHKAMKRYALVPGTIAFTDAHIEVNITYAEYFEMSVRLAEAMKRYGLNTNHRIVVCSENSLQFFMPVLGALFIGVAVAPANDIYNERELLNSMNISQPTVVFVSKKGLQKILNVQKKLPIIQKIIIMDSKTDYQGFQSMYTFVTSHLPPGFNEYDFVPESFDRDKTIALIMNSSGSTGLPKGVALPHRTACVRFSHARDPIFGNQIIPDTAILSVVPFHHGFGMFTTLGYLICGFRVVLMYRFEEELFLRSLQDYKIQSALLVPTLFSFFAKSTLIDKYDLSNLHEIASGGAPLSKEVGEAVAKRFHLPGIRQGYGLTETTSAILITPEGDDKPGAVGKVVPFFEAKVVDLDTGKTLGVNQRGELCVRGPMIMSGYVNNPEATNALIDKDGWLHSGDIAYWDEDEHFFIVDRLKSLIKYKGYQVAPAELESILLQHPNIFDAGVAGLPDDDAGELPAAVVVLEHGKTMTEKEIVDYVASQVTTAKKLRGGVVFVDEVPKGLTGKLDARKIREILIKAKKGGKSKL

| Compound | activity change, negative = inhibition | Potency |
| --- | --- | --- |
| CC(C)OCCCNc1ncnc2c1[nH]c1ccc(F)cc12 |  | 15.1 µM (active) |
| CS(=O)(=O)N1CCN(C(=O)c2cc3ccccc3oc2=O)CC1 | -0.589% |  |
| COc1ccccc1N(CC(=O)N/N=C(\C)c1ccccc1O)S(=O)(=O)c1ccc(C)cc1 | 3.81% |  |
| COc1ccc(C(C(O)C(=O)c2c[nH]c3ccccc23)N2CCN(c3ccccc3)CC2)cc1 (stereo not given) | 1% |  |
| CCN(C(=O)Cn1cc(S(=O)(=O)N2CCN(c3ccccc3F)CC2)c2ccccc2c1=O)c1ccc(C)c(C)c1 | -4.46% |  |
| C=CCSc1nsc(NC(=O)Nc2cccc(C(C)=O)c2)n1 |  | 15.1 µM (active) |
| CCS(=O)(=O)Nc1cccc(-c2cc(-c3ccccc3)c3cc(C)ccc3n2)c1 | -1.35% |  |
| CCOc1cc(C(=O)Nc2nnc3n2CCS3)cc(OCC)c1OCC | -0.836% |  |
| NNC(=O)c1cccc(COCC(F)(F)C(F)F)c1 | 6.5% |  |
| CCN(CC)CCN1C(=O)C(=O)/C(=C(/O)c2ccc(OC)c(OC)c2)C1c1ccccn1 (stereo not given) | 10.6% |  |
| O=C(CSc1ccccc1)Nc1ccc(C(=O)Nc2cccc(O)c2)cc1 | -19.6% |  |
| O=C(c1cccc(Br)c1)N1CCN(Cc2cc(=O)n3nc(-c4ccccc4)sc3n2)CC1 | -2.55% |  |
| CCc1cccc(NC(=O)Cn2nc(CC)n3c(cc4cc(C)ccc43)c2=O)c1 | 4.75% |  |
| CCOC(=O)c1cnc(SCC(=O)NCc2ccco2)nc1N | -1.53% |  |
| O=C(N/N=C/c1cc2c(cc1Br)OCO2)C1COc2ccccc2O1 (stereo not given) |  | 13.5 µM (active) |
| Cc1c(-c2cccc(NC(=O)C(C)(C)C)c2)nc2ncccn12 | -5.1% |  |
| CCCOC(=O)C1=C(C)NC2=C(C(=O)C(C(=O)OC)C(C)C2)C1c1ccc(N(C)C)cc1 (stereo not given) | 0.124% |  |
| Cc1ccc2c(CN3CCN(S(=O)(=O)c4ccccc4C(F)(F)F)CC3)cc(=O)oc2c1 | -1.82% |  |
| Cc1cc(-c2ccccc2)n2nc(-c3ccccc3)cc2n1 | -16.5% |  |
| CCN(CC(=O)Nc1ccccc1OC)C(=O)CC1CC2CCC1C2 (stereo not given) |  | inactive |
| CCC(=O)N1CCc2cc(S(=O)(=O)NC(CC(C)C)C(=O)NCCc3cccc(C)c3)ccc21 (stereo not given) | -0.621% |  |
| CSc1nc(-c2ccccc2Cl)nc2c1Cc1c(CO)cnc(C)c1O2 | -4.31% |  |

| Compound | activity change, negative = inhibition | Potency |
| --- | --- | --- |
| Cc1oc(-c2ccccc2)nc1Cn1c(SCc2cccc(C(F)(F)F)c2)nc2cccnc21 | -14.9% |  |
| Fc1ccc(-c2nc(Nc3cccc(Cl)c3)nc3c2COc2ccccc2-3)cc1 | -14.4% |  |
| CCSc1nnc2c(n1)OC(c1ccc(OCC(=O)O)cc1)Nc1ccccc1-2 (stereo not given) | -13.1% |  |
| Cc1cc(-c2nc(C)c(-c3nnc(SCC(=O)Nc4ccccc4)n3C)s2)no1 | -1.89% |  |
| Cc1cc(Nc2ccccc2)n(CCC#N)n1 | 5.51% |  |
| Cc1ccc(NC(=O)c2cc(-c3ccccc3O)n[nH]2)cc1C | -1.11% |  |
| O=C(NCCc1csc(-c2ccccc2)n1)c1ccccc1F |  | 26.9 µM (active) |
| CCC(=O)N1CCc2cc(S(=O)(=O)NC(C(=O)Nc3ccc(C(C)=O)cc3)C(C)C)ccc21 (stereo not given) | 3.87% |  |
| O=S1(=O)C=C(SCCN2CCCC2)c2ccccc21 | -2.28% |  |
| Cc1ccc(C(NC(=O)N2CCCC2)C(Cl)(Cl)Cl)cc1F (stereo not given) | -0.884% |  |
| O=S(=O)(c1cccc(-c2nnc3n2CCCCC3)c1)N1CCOCC1 | -2.77% |  |
| CCn1c(SCC(=O)Nc2nccs2)nnc1-c1ccncc1 | -0.256% |  |
| O=C(NCc1cccnc1)C(=O)NCC(c1cccnc1)N1CCN(c2ccccc2)CC1 (stereo not given) | 5.36% |  |
| Cc1ccc(C(=O)Nc2ccc(C)c(S(=O)(=O)N(C)C)c2)s1 |  | 1.9 µM (active) |
| O=C1/C(=C/c2ccc(F)cc2)SC(=S)N1CCCC(=O)N1CCCCC1CCO (stereo not given) | -5.92% |  |
| COc1ccc(NC(=O)CCc2nnc3n(CC(C)C)c(=O)c4ccccc4n23)cc1OC | 1.45% |  |
| CC1(C)O[C@@H]2[C@H](O1)[C@@H](CO)O[C@H]2n1c(N2CCCCC2)nc2c(N)ncnc21 | -1.84% |  |
| Cc1cc(C)c(C#N)c(N2CCC(C(N)=O)CC2)n1 | 2.33% |  |
| COc1ccc(C(=O)Nc2cccc(S(C)(=O)=O)c2)cc1 |  | 16.9 µM (active) |
| CCN(C(=O)CSc1nnc2ccccn12)C1CCS(=O)(=O)C1 (stereo not given) | 0.52% |  |
| CC(=O)c1ccc(NC(=O)CSc2nc(-c3ccccc3F)nc3c2c(=O)n(C)c(=O)n3C)cc1 | 4.57% |  |
| CN(CC(=O)Nc1cccc(C(F)(F)F)c1)S(=O)(=O)c1cccs1 | -12% |  |

| Compound | activity change, negative = inhibition | Potency |
| --- | --- | --- |
| NC(=O)COc1ccccc1C(=O)NC12CC3CC(CC(C3)C1)C2 | -0.909% |  |
| CN1CCC(=NNC(=O)c2ccc(N(Cc3ccc(Cl)cc3)S(C)(=O)=O)cc2)CC1 | -2.34% |  |
| COC(=O)COc1ccc2c(c1C)O/C(=C\c1ccco1)C2=O |  | 2.13 µM (active) |
| CC1CCN(CC(=O)c2c[nH]c3ccccc23)CC1 | -0.382% |  |
| CN1C(=O)/C(=C/c2ccc(C(=O)NC3CCCC3)cc2)Oc2ccccc21 | -12.8% |  |
| CC(=O)N1CCN(CC(=O)Nc2ccc(C)c(F)c2)CC1 | -0.435% |  |
| O=c1ccc2c(-c3ccccc3S(=O)(=O)O)c3ccc(O)c(O)c3oc-2c1O |  | 13.5 µM (active) |
| Cc1ccc(N(NC(=O)C(C)(C)O)C(=O)c2ccccc2)cc1C | 6.23% |  |
| CN(C)c1ccc(C=C2C(=O)OC3(CCCC3)OC2=O)cc1 |  | 23.9 µM (active) |
| CN(c1ccc(O)cc1)c1nc(-c2cccnc2)cs1 |  | 4.78 µM (active) |
| Cc1cccc(C(=O)c2cccc(C)c2)c1 | -15.9% |  |
| C/C(CC(=O)Nc1ccc(N(C)C)cc1)=N\NC(=O)c1ccccc1F | -0.398% |  |
| CC(C)(C)c1ccc(NC(=O)NCc2ccco2)cc1 |  | 23.9 µM (active) |
| Cc1ccc(C2c3[nH]c4ccccc4c3CCN2C(=O)c2cccc(C)c2)cc1 (stereo not given) | -0.203% |  |
| CCc1cc2c(-c3ccccc3)cc(=O)oc2c2c1OCN(Cc1ccc(C)cc1)C2 | -2.21% |  |
| Cc1nc(SCCOc2ccc(Cl)cc2)[nH]c(=O)c1Cc1ccccc1 | 0.0351% |  |
| Cc1ccc2c(c1)N(CC(=O)NCC1CCCO1)C(=O)CO2 (stereo not given) | 0.178% |  |
| CC1CCCCN1Cc1c(O)ccc2c(=O)c(-c3cccc(Cl)c3)c(C(F)(F)F)oc12 (stereo not given) | -3.84% |  |
| CCC1CCCCN1S(=O)(=O)c1ccc(NC(=O)c2cc(=O)c3ccccc3o2)cc1 (stereo not given) | -1.88% |  |
| c1ccc(-c2noc(-c3cccs3)n2)nc1 |  | 3.01 µM (active) |
| O=C(Nc1cccc(Cl)c1)c1csnn1 | -14.4% |  |
